# Target: C6orf105
# Test: pooled miR-30 sensor sort-seq; sequence = guide strand
# Conditions: shRNA
# Note: reference of the scale not given here.
row,Sequence,sensor-assay potency score (higher = more potent)
1,TTGCATGATTCAGCCACACGGG,-0.688
2,TAATTGAGGAAAGTATACCAGC,-0.629
3,TATATTTCCACCTTGCACCATT,-0.555
4,TCTTTTCAGCACATCATCCAGG,-0.0678
5,TTGTAGAGAAAGAGGATCCAGA,-0.578
6,TTCTTTTCAGCACATCATCCAG,-1.18
7,TATCACTCTCTGTCCCTCCTAC,0.281
8,TTAAGTATCACTCTCTGTCCCT,0.33
9,TCTCCAAGTAGGTAGATGCTGG,-0.762
10,TAAGTATCACTCTCTGTCCCTC,-0.473
11,TTCAGCACATCATCCAGGCAGG,-0.972

# Target: C6orf118
# Test: as above
# Conditions: shRNA
row,Sequence,sensor-assay potency score (higher = more potent)
1,TTTTACTAGAGATTAAAGCTGA,0.127
2,TACACAGGGTCTTCACTCCTGG,-0.203
3,TTAAGAACTAGTATTGTTGTAA,0.558
4,TTCAGGTACCTGAACAGCGGGG,-1.06
5,TTGCTTGGCGAGCACTTCCTTC,-1.21
6,TATGTTTCTCAGATGATTCTGA,0.578
7,TAGAGGTAGACGTCCTCCCGGT,-0.61
8,TGAAATTCCAGTATGAACCAAA,-0.164
9,TTACACAGGGTCTTCACTCCTG,0.491
10,TTGTATAGCTTCATGCTCTATG,0.444
11,TCTCAGATGATTCTGATCGTTC,-0.778

# Target: C6orf145
# Test: as above
# Conditions: shRNA
row,Sequence,sensor-assay potency score (higher = more potent)
1,TTACTAAACATCCCCTGCCTGT,-0.858
2,TATACTGTGGTCAATAACTATT,-1.52
3,TATGATCGTCTTCAGCAGCTTC,-1
4,TCAATAACTATTGTTTCGGTAT,-0.234
5,TTGACTGGACTTTGAAAGCTGG,-0.406
6,TATTTGCTAAACAAAATCCATT,-1.51
7,TCGTTAGTAGACACTGAGCAGA,-0.734
8,TTTACATTAGCAAATGTCGGTC,-0.665
9,ATTTTTTAACACCTGATCCAGA,-0.814
10,TGGATTACTAAACATCCCCTGC,-0.823
11,TTATCTAGTCGGCAATGCCTTC,-1.25

# Target: C6orf203
# Test: as above
# Conditions: shRNA
row,Sequence,sensor-assay potency score (higher = more potent)
1,TAGTAGATTTTGTAGACCTTAT,-0.878
2,TAGTTTTTGACTACAGTAGGAT,-0.319
3,TAGAAAAATACAAGTATCGATT,-1.01
4,TATTTTAATAAAAATGTCCTAT,-0.604
5,TTATAGTTTTTGACTACAGTAG,-0.647
6,TTTGTAGAAAGCATCTTCCACT,-0.297
7,TATTACTTTTGAGTCTTACGGA,-0.0954
